Test results published in PubChem BioAssay (EPA / NIEHS).
Records with an inconclusive call do not appear. Active and inactive are the calls of the source. Rule for the calls: active = hit-call score of the fitted dose curve at least 0.9, where 1 is the maximum; inconclusive = response in the unintended direction; inactive = score below 0.9.

Experiment: ATG_M_32_TRANS: Attagene TRANS-FACTORIAL HepG2 Assay for M32 Transcription Factor (Internal Marker) (AID 2282984)
Settings: HepG2 Attagene TRANS M32 internal marker reporter
Method: ATG_TRANS is a cell-based, multiplexed-readout assay that uses HepG2, a human liver cell line, with measurements taken at 24 hours after chemical dosing in a 24-well plate.ATG_M_32_TRANS is one of 30 assay component(s) measured or calculated from the ATG_TRANS assay. It is designed to make measurements of mRNA induction, a form of inducible reporter, as detected with fluorescence intensity signals by Reverse transcription polymerase chain reaction (RT-PCR) and Capillary electrophoresis technology.Data from the assay component ATG_M_32_TRANS was analyzed into 1 assay endpoint. This assay endpoint, ATG_M_32_TRANS, was analyzed in the positive analysis fitting direction relative to DMSO as the negative control and baseline of activity. Using a type of inducible reporter, measures of mRNA for gain-of-signal activity can be used to understand the background control at the transcription factor-level as they relate to the gene . Furthermore, this assay endpoint can be referred to as a secondary readout, because this assay has produced multiple assay endpoints where this one serves a background control function. To generalize the intended target to other relatable targets, this assay endpoint is annotated to the background measurement intended target family, where the subfamily is internal marker.
Human liver HepG2 cells are transiently transfected with multiple reporter transcription units (MRTUs) in 6-well plates using FuGene 6 reagent (Roche; 3 ml FuGene/1 mg DNA). The MRTU constructs are regulated by a cis-regulating element (promoter). […] A major difference between the CIS and TRANS system is that in CIS activities of endogenous TFs are measured, whereas the TRANS assay evaluates changes in activities of exogenous, chimeric NR-Gal4 proteins. […] At the end of 24 hour incubation, total RNA was isolated using TriZol reagent (Invitrogen). The isolated RNA is then reverse-transcribed using oligo(dT) primer and Mo-MLV reverse transcriptase (Invitrogen) with DNAse I (Ambion) treatment for 30 min. The one-tenth of the produced cDNA was amplified by PCR using Taq DNA polymerase (Invitrogen) and two reporter sequence-specific primers. The PCR products were fluorescently labeled by primer extension with 6-arboxyfluorescein (6-FAM) 5'-labeled reporter sequence-specific primer (2 min at 95 C, 20 s at 68 C and 10 min at 72 C) and these products were digested with 5U of HpaI (New England Biolabs) for 2h at 37 C. The fragments were purified using Qiaquick PCR columns (Qiagen), analyzed on an ABI 3130xL genetic analyzer (Applied Biosystems) with peak positions identified by using a set of X-rhodamine (ROX)-labeled MapMarker1000 molecular weight standards (BioVentures). The raw capillary electrophoresis data was processed using Attagraph software (Attagene).

outcome, inactive:
O=C1OC(=O)c2c(Br)c(Br)c(Br)c(Br)c21
Cc1ncc[nH]1
C=C(C#N)C(=O)OCC
CCC(C)S (stereo not given)
Nc1ccc(N)c2c1C(=O)c1ccccc1C2=O
CC(C)CC(C)CC(O)CC(C)C (stereo not given)
CCC1(c2ccccc2)C(=O)NCNC1=O
[Cl][Au]([Cl])[Cl]
Nc1ccc2cc(S(=O)(=O)O)cc(O)c2c1N=Nc1ccccc1C(F)(F)F
CCN(CCC#N)c1ccc(N=Nc2ccc([N+](=O)[O-])cc2)cc1
O=c1[nH]c(=O)c2cn[nH]c2[nH]1
CCCCCCOCCOCCO
CCCOCCO
CN(c1nccc(=O)[nH]1)C1CCN(c2nc3ccccc3n2Cc2ccc(F)cc2)CC1
Nc1ccc(Cl)c([N+](=O)[O-])c1
C=C1CC[C@H](O)C/C1=C/C=C1\CCC[C@]2(C)[C@@H]([C@H](C)/C=C/[C@H](C)C(C)C)CC[C@@H]12
CCOC(=O)c1ccc(N)cc1
Clc1cc(Cl)c(-c2c(Cl)c(Cl)cc(Cl)c2Cl)cc1Cl
O=C(O)CNc1ccccc1
CC(=O)CC(=O)Nc1ccc(C)cc1C
CCCCCCC(O)CCCCCCCCCCC(=O)O (stereo not given)
C[C@H]1O[C@@H](O[C@H]2[C@@H](O)C[C@H](O[C@H]3[C@@H](O)C[C@H](O[C@H]4CC[C@@]5(C)[C@H](CC[C@@H]6[C@@H]5C[C@@H](O)[C@]5(C)[C@@H](C7=CC(=O)OC7)CC[C@]65O)C4)O[C@@H]3C)O[C@@H]2C)C[C@H](O)[C@@H]1O
OCCOCCN1CCN(C2=Nc3ccccc3Sc3ccccc32)CC1
NCCNc1cccc2ccccc12
O=C(O)c1cc(C(=O)O)cc([N+](=O)[O-])c1
CCCC(=O)OC(C)(C)Cc1ccccc1
COc1ccc(CCN2CCC(Nc3nc4ccccc4n3Cc3ccc(F)cc3)CC2)cc1
CCCSc1ccc2nc(NC(=O)OC)[nH]c2c1
CCc1ccc(O)cc1
C=C(C)[C@@H]1CC=C(C)C(=O)C1
O=C1c2ccccc2C(=O)c2c(O)ccc(O)c21
C#CC(C)(O)CC(C)C (stereo not given)
O=C(Nc1ccc2c(c1)Cc1ccccc1-2)C(F)(F)F
CC1C2CC(CC2C2CCCC(O)C2)C1(C)C (stereo not given)
NCC1CCCC(CN)C1 (stereo not given)
CCCCCCC(C)(C)S
CCCCCC(C)=O
CC(=O)O[C@@H]1C[C@@H]2CC[C@@]1(C)C2(C)C
CS(=O)(=O)OCCCCOS(C)(=O)=O
COC(C)(C)CCCC(C)CC=O (stereo not given)
